Source: PubChem BioAssay AID1159580 (chemical genetic matrix, 2015)
Values joined by “and” are separate entries in the source; they are usually repeats but may differ in a detail not shown here. Equal values may be shown once. Out of some 5,500 compounds screened, about 2,000 (36%) were called active. Roughly 18% stayed inconclusive and do not appear here. Cut-off read from the data, not from the text of the source: active = normalized growth mostly below about 0.91 (no sharp cut-off); inconclusive = no clear call, values can overlap the other calls; inactive = mostly above about 0.92. Some of the results follow.

Assay: chemical genetic growth profiling, strain panel (AID 1159580);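 note: tested at 20 µM; growth read once vehicle control cultures reached saturation at 30 °C; 1 = growth at the plate median or of vehicle wells; lower values mean less growth of the strain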
Details: S. cerevisiae deletion strains, growth OD

Measured: normalized growth

Cc1cc(OC(=O)c2c(C)cc(O)cc2O)cc(O)c1C(=O)O
inactive: locus YAL021C, strain ccr4, active compounds read low 1.02 | locus YAL026C, strain drs2, active compounds read low 0.991 | locus YAL030W, strain snc1, active compounds read low 0.995 | locus YBL061C, strain skt5, active compounds read low 0.973 | locus YBR009C, strain hhf1, active compounds read low 0.991 | locus YBR021W, strain FUR4, active compounds read low 1.01 | locus YBR023C, strain chs3, active compounds read low 0.978 | locus YBR171W, strain sec66, active compounds read low 0.988 | locus YBR229C, strain ROT2, active compounds read low 1.01 | locus YBR231C, strain swc5, active compounds read low 0.992 | locus YBR279W, strain paf1, active compounds read low 0.997 | locus YCL011C, strain gbp2, active compounds read low 0.991 | locus YCL016C, strain dcc1, active compounds read low 0.992 | locus YCL029C, strain bik1, active compounds read low 1 | locus YCL061C, strain MRC1, active compounds read low 0.989 | locus YCL069W, strain vba3, active compounds read low 0.998 | locus YCR088W, strain abp1, active compounds read low 0.997 | locus YDL005C, strain med2, active compounds read low 0.983 | locus YDL035C, strain GPR1, active compounds read low 1 | locus YDL040C, strain nat1, active compounds read low 0.98 | locus YDL074C, strain BRE1, active compounds read low 0.999 | locus YDL101C, strain DUN1, active compounds read low 1.01 | locus YDL134C, strain PPH21, active compounds read low 0.99 | locus YDL185W, strain tfp1, active compounds read low 1 | locus YDL192W, strain arf1, active compounds read low 0.979 | locus YDR001C, strain nth1, active compounds read low 1 | locus YDR069C, strain doa4, active compounds read low 0.966 | locus YDR101C, strain arx1, active compounds read low 0.977 | locus YDR137W, strain rgp1, active compounds read low 0.985 | locus YDR159W, strain sac3, active compounds read low 0.987 | locus YDR162C, strain NBP2, active compounds read low 1.01 | locus YDR195W, strain ref2 0.962 | locus YDR297W, strain sur2, active compounds read low 0.99 | locus YDR318W, strain mcm21, active compounds read low 0.981 | locus YDR334W, strain swr1, active compounds read low 0.987 | locus YDR335W, strain msn5, active compounds read low 1.01 | locus YDR388W, active compounds read low 1.02 | locus YDR392W, strain spt3, active compounds read low 0.991 | locus YDR502C, strain sam2, active compounds read low 0.979 | locus YEL003W, strain gim4, active compounds read low 0.972 | locus YEL037C, strain rad23, active compounds read low 1 | locus YEL061C, strain CIN8 (second series), active compounds read low 0.993 | locus YEL061C, strain CIN8, active compounds read low 1.01 | locus YER015W, strain faa2, active compounds read low 0.986 | locus YER016W, strain bim1, active compounds read low 0.993 | locus YER110C, active compounds read low 1.01 | locus YER111C, strain swi4, active compounds read low 0.974 | locus YER155C, strain BEM2 (second series), active compounds read low 0.966 | locus YER155C, strain BEM2, active compounds read low 1.02 | locus YER167W, strain BCK2, active compounds read low 1.01 | locus YFR010W, strain ubp6, active compounds read low 0.968 | locus YGL078C, strain dbp3, active compounds read low 0.967 | locus YGL086W, strain mad1, active compounds read low 0.972 | locus YGL167C, strain pmr1, active compounds read low 0.972 | locus YGL173C, strain kem1, active compounds read low 0.981 | locus YGL227W, strain vid30, active compounds read low 0.996 | locus YGL240W, strain doc1, active compounds read low 0.957 | locus YGL248W, strain PDE1, active compounds read low 1 | locus YGL253W, strain hxk2, active compounds read low 0.99 | locus YGR135W, strain pre9, active compounds read low 0.973 | locus YGR252W, strain gcn5, active compounds read low 0.935 | locus YHR013C, strain ard1, active compounds read low 0.966 | locus YHR027C, strain rpn1, active compounds read low 1.01 | locus YHR030C, strain SLT2, active compounds read low 0.976 | locus YHR079C, strain IRE1 (second series), active compounds read low 1 | locus YHR079C, strain IRE1, active compounds read low 0.968 | locus YHR094C, strain hxt1, active compounds read low 1.02 | locus YHR129C, strain ARP1, active compounds read low 0.997 | locus YHR142W, strain chs7, active compounds read low 1 | locus YHR200W, strain rpn10, active compounds read low 0.985 | locus YIL066C, strain RNR3, active compounds read low 1.01 | locus YIL073C, strain SPO22, active compounds read low 1.01 | locus YIL125W, strain kgd1, active compounds read low 0.995 | locus YIR030C, strain dcg1, active compounds read low 1 | locus YJL092W, strain hpr5, active compounds read low 0.989 | locus YJL095W, strain BCK1 (second series), active compounds read low 0.986 | locus YJL095W, strain BCK1, active compounds read low 0.991 and 0.996 | locus YJL115W, strain asf1, active compounds read low 0.987 | locus YJL129C, strain trk1, active compounds read low 0.983 | locus YJL134W, strain LCB3, active compounds read low 1.02 | locus YJL154C, strain vps35, active compounds read low 0.993 | locus YJL164C, strain tpk1, active compounds read low 1.02 | locus YJL166W, strain qcr8, active compounds read low 0.987 | locus YJL168C, strain set2, active compounds read low 1 | locus YJL187C, strain SWE1 (second series), active compounds read low 0.993 | locus YJL187C, strain SWE1, active compounds read low 1 | locus YJR043C, strain POL32, active compounds read low 1 | locus YJR066W, strain TOR1, active compounds read low 0.894 | locus YJR075W, strain HOC1, active compounds read low 1.01 | locus YKL009W, strain mrt4, active compounds read low 0.991 | locus YKL068W, active compounds read low 1.02 | locus YKL085W, strain MDH1 (second series), active compounds read low 1 | locus YKL085W, strain MDH1, active compounds read low 1 | locus YKL160W, strain elf1, active compounds read low 1.02 | locus YKL190W, strain CNB1, active compounds read low 1.01 | locus YKR001C, strain vps1, active compounds read low 0.98 | locus YKR026C, strain gcn3, active compounds read low 0.983 | locus YKR091W, strain srl3, active compounds read low 0.992 | locus YLL001W, strain dnm1, active compounds read low 1.01 | locus YLL026W, active compounds read low 0.991 | locus YLL041C, strain sdh2, active compounds read low 0.972 | locus YLR027C, strain aat2, active compounds read low 0.99 | locus YLR039C, strain RIC1, active compounds read low 0.914 | locus YLR058C, strain SHM2, active compounds read low 0.992 | locus YLR102C, strain apc9, active compounds read low 1.01 | locus YLR113W, strain HOG1, active compounds read low 1.01 | locus YLR221C, strain rsa3, active compounds read low 0.979 | locus YLR258W, strain gsy2, active compounds read low 0.992 | locus YLR262C, strain YPT6 (second series), active compounds read low 1.01 | locus YLR262C, strain YPT6, active compounds read low 0.989 | locus YLR268W, strain sec22, active compounds read low 0.983 | locus YLR320W, strain mms22, active compounds read low 0.975 | locus YLR330W, strain CHS5, active compounds read low 1.01 | locus YLR342W, strain FKS1 (second series), active compounds read low 1.01 | locus YLR342W, strain FKS1, active compounds read low 0.991 | locus YLR357W, strain rsc2, active compounds read low 0.984 | locus YLR370C, strain arc18, active compounds read low 0.978 | locus YLR371W, strain rom2, active compounds read low 1 | locus YLR384C, strain iki3, active compounds read low 0.963 | locus YLR418C, strain cdc73, active compounds read low 0.951 | locus YML016C, strain PPZ1, active compounds read low 1.01 | locus YML032C, strain rad52, active compounds read low 0.979 | locus YML120C, strain ndi1, active compounds read low 0.994 | locus YML124C, strain tub3, active compounds read low 1 | locus YMR058W, strain fet3, active compounds read low 0.99 | locus YMR078C, strain ctf18, active compounds read low 1 | locus YMR125W, strain sto1, active compounds read low 0.992 | locus YMR129W, active compounds read low 0.996 | locus YMR205C, strain PFK2, active compounds read low 1.03 | locus YMR223W, strain ubp8, active compounds read low 0.975 | locus YMR231W, strain pep5, active compounds read low 0.955 | locus YMR307W, strain GAS1, active compounds read low 0.988 | locus YNL067W, strain RPL9B, active compounds read low 1 | locus YNL071W, strain lat1, active compounds read low 1.02 | locus YNL153C, strain GIM3, active compounds read low 0.985 | locus YNL183C, strain NPR1, active compounds read low 0.933 | locus YNL209W, strain ssb2, active compounds read low 0.996 | locus YNL233W, strain BNI4, active compounds read low 0.989 | locus YNL248C, strain rpa49, active compounds read low 0.992 | locus YNL250W, strain rad50, active compounds read low 1.03 | locus YNL271C, strain bni1, active compounds read low 1.01 | locus YNL298W, strain CLA4, active compounds read low 0.986 | locus YNL307C, strain MCK1, active compounds read low 1 | locus YNL322C, strain KRE1 (second series), active compounds read low 0.974 | locus YNL322C, strain KRE1, active compounds read low 0.986 | locus YNR049C, strain mso1, active compounds read low 0.975 | locus YNR052C, strain pop2, active compounds read low 0.978 | locus YOL006C, strain TOP1, active compounds read low 1.08 | locus YOL012C, strain htz1 1.01 | locus YOL147C, strain pex11, active compounds read low 1.01 | locus YOR001W, strain rrp6, active compounds read low 0.96 | locus YOR061W, strain CKA2, active compounds read low 1.01 | locus YOR069W, strain VPS5, active compounds read low 1.01 | locus YOR070C, strain gyp1, active compounds read low 1 | locus YOR080W, strain dia2, active compounds read low 0.975 | locus YOR083W, strain WHI5, active compounds read low 1.03 | locus YOR106W, strain vam3, active compounds read low 1.03 | locus YOR136W, strain idh2, active compounds read low 1.01 | locus YOR144C, strain elg1, active compounds read low 1.01 | locus YOR184W, strain ser1, active compounds read low 0.973 | locus YOR231W, strain MKK1, active compounds read low 0.974 | locus YOR265W, strain rbl2, active compounds read low 0.991 | locus YOR270C, strain vph1, active compounds read low 0.99 | locus YOR290C, strain snf2, active compounds read low 0.969 | locus YOR316C, strain cot1, active compounds read low 1.01 | locus YPL051W, strain arl3, active compounds read low 0.993 | locus YPL078C, strain atp4, active compounds read low 1.03 | locus YPL106C, strain sse1, active compounds read low 0.99 | locus YPL240C, strain hsp82, active compounds read low 0.974 | locus YPL241C, strain CIN2, active compounds read low 1.02 | locus YPL256C, strain CLN2, active compounds read low 1.01 | locus YPR119W, strain clb2, active compounds read low 1.01 | locus YPR141C, strain kar3, active compounds read low 1.02 | locus YPR163C, strain tif3, active compounds read low 0.983 | locus YPR167C, strain met16, active compounds read low 0.976 | strain wtn01, active compounds read low 0.978
